Test in all cases: NCI-60 one-dose screen, 48 h (100 = growth as untreated, 0 = no growth, -100 = all killed)
What all share (details): 10 µM unless noted

The subject of experiment [1] is HCT-15 colon.
Experiment [2] relates to HT29 colon.
Experiment [3] has as its system SNB-75 CNS.
The subject of experiment [4] is SNB-19 CNS.
In experiment [5] the test system is U251 CNS.
Experiment [6] concerns PC-3 prostate.
In experiment [7] the test system is SK-MEL-5 melanoma.
Experiment [8] concerns LOX IMVI melanoma.
Experiment [9] concerns SK-MEL-28 melanoma.

The structures appear in SMILES notation. This is part of a sample that, as a whole, favours compounds with a hit. Of some 83,000 tested, about 20% had one in any assay.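 Assay: single dose, 48 h. Readout: percent growth (0 = no net growth; negative = cell death). Active: <10.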 Unmarked numbers belong to inactive results. Active and inactive are the calls of the source.

Turning to `Cc1ccc2oc(=O)cc(-c3sc(N4CCCCC4)nc3-c3ccccc3)c2c1`, the growth in experiment [1] is 96.9%; in experiment [2], 99.9%; in [3] it was 78.1%; in experiment [4] it was 95.3%; in experiment [5], 101%; in experiment [6], 88.1%. Besides, the growth in [7] was 91.3%; in experiment [8], 91.2%; in experiment [9] it was 103%.
`Cn1c(=O)c2c(ncn2CCC(=O)Nc2ccc(F)cc2)n(C)c1=O`: the growth was 106% in experiment [1]; 94% in experiment [2]; 91.5% in experiment [3]; 102% in experiment [4]; 98.4% in [5]; 80.9% in [6]. For the same compound, the growth in experiment [7] was 111%; in experiment [8] it was 97.9%; in experiment [9], 114%.
Turning to `Cn1c(=O)c2c(nc(Br)n2CC(=O)Nc2ccc(F)cc2)n(C)c1=O`, the growth in experiment [1] is 115%; in experiment [2], 97.8%; in experiment [3], 83.4%; in [4], 97.5%; in experiment [5] it was 100%; in [6], 75.5%. In addition, the growth was 104% in experiment [7], 96.7% in experiment [8] and 118% in [9].
In the case of `Cn1cnc2c1c(=O)n(CCC(=O)Nc1ccc(F)cc1)c(=O)n2C`, the growth in experiment [1] is 104%; in [2], 86.6%; in experiment [3], 94.6%; in experiment [4] it was 105%; in experiment [5], 96.2%; in experiment [6], 91.1%. Besides, the growth was 107% in experiment [7], 102% in experiment [8] and 110% in experiment [9].
For the compound `COc1ccc(-c2nc(Nc3ccc(-c4nc5ccccc5[nH]4)cc3)nc(N3CCOCC3)n2)cc1`, the growth in experiment [1] was -62.2% (active); in [2], -23.1% (active); in experiment [3] it was -19.2% (active); in [4], 17.5%; in experiment [5], 6.38% (active); in [6], 2.31% (active). In addition, the results for the growth in experiment [7], in experiment [8] and in experiment [9] were -90.7% (active), -75.6% (active) and -34% (active), respectively.
As to `N#Cc1cnc2cc(OC[C@@H](O)CO)c(NC(=O)CC3CSSC3)cc2c1Nc1ccc(OCc2cccc(F)c2)c(Cl)c1`, the growth in experiment [1] was 22%; in experiment [2], -81.6% (active); in [3], -88% (active); in experiment [4] it was -66% (active); in [5] it was -70.2% (active); in experiment [6] it was -82.3% (active). In addition, the growth in experiment [7] is -97% (active); in experiment [8], -84.2% (active); in experiment [9] it was -71.9% (active).
Consider `C[Si](C)(C)Cc1ccccc1`, for which the growth was 110% in experiment [1]; 114% in experiment [2]; 87.8% in experiment [3]; 116% in experiment [4]; 114% in [5]; 105% in experiment [6]. For the same compound, the growth in experiment [7] was 108%; in experiment [8] it was 102%; in experiment [9], 128%.
Consider `COc1cc2ncnc(Nc3ccc(OCc4cccc(F)c4)c(Cl)c3)c2cc1NC(=O)C1CCCC1`, for which the growth in experiment [1] is 80.2%; in experiment [2], 82.3%; in [3], 69.2%; in [4] it was 83.3%; in experiment [5], 91.8%; in [6] it was 63.3%. Also, the growth was 95% in [7], 87.5% in [8] and 90.1% in [9].
As for `Fc1ccc(Nc2nnc(-c3ccc(Cl)cc3)o2)cc1`, the growth in [1] was 98.4%; in [2], 94.7%; in experiment [3], 102%; in experiment [4], 101%; in experiment [5] it was 92.1%; in experiment [6], 86.7%. In addition, the growth in experiment [7] was 99.8%; in [9], 106%.
With `Cc1ccc(N(CC(=O)Nc2ccc(S(=O)(=O)N3CCC(N4CCCC4)CC3)cc2)S(=O)(=O)c2ccc(Cl)cc2)cc1`, the growth in [1] was -47.8% (active); in [2] it was -16.9% (active); in experiment [3], 62.7%; in experiment [4], 40.6%; in [5], -2.58% (active); in experiment [6], 12%. For the same compound, the growth in experiment [7] was -97.6% (active); in experiment [8], -88.5% (active); in experiment [9] it was -68.3% (active).
On to `O=P(O)(c1ccccc1)c1ccccc1I`, for which the growth in experiment [1] was 111%; in [2], 80%; in experiment [3] it was 84%; in experiment [4], 103%; in [5], 89.3%; in experiment [6], 82.1%. In addition, the figures for the growth in [7], in [8] and in experiment [9] were 96.8%, 93.8% and 108%, respectively.
As to `O=C(N/N=C/c1ccccc1SSc1ccccc1/C=N/NC(=O)c1ccccc1)c1ccccc1`, the growth in [1] is 21.6%; in experiment [2], 43.3%; in experiment [3] it was 65.8%; in [4], 44.8%; in [5] it was 34.1%; in experiment [6] it was 40.2%. Besides, the growth in [7] was 22.5%; in experiment [8], 11.1%; in experiment [9], 39.6%.
For the compound `OCC(CO)(CCl)CCl`, the growth in [1] was 109%; in experiment [2], 96.6%; in [3], 96.8%; in experiment [4], 98.7%; in experiment [5], 84.8%; in experiment [6], 80.2%. For the same compound, the growth in experiment [7] was 104%; in [8] it was 98.2%; in experiment [9] it was 103%.
For `COc1ccc(C2(Cl)c3ccccc3N(c3ccccc3)c3ccccc32)cc1`, the growth in experiment [1] was 8.52% (active); in experiment [2], 3.7% (active); in experiment [3], 3.72% (active); in experiment [4] it was 6.63% (active); in experiment [5], -87.5% (active); in experiment [6] it was -24.4% (active). The values for the growth in experiment [7], in experiment [8] and in experiment [9] were -87.3% (active), -84.3% (active) and -74.7% (active), respectively.
Turning to `N=c1ccc2nc3c(cc(N)c4ccccc43)oc-2c1`, the growth is -69.9% (active) in experiment [1]; -63% (active) in experiment [2]; -100% (active) in experiment [3]; -94.7% (active) in [4]; -87.8% (active) in experiment [5]; -39.3% (active) in [6]. Moreover, the growth is -100% (active) in experiment [7], -95.6% (active) in [8] and -78.8% (active) in experiment [9].
On to `c1cnc2[nH]cc(-c3csc(-c4cn(CCCN5CCCCC5)c5ccccc45)n3)c2c1`, for which the growth is 4.45% (active) in experiment [1]; -55.8% (active) in [2]; 60.2% in [3]; 39.2% in experiment [4]; 10.4% in [5]; 34.9% in [6]. Besides, the figures for the growth in [7], in [8] and in [9] were -80.1% (active), -67.6% (active) and -68.4% (active), respectively.
With `O=C(NO)c1ccc(Cn2c(=O)n(CCc3ccc(O)cc3)c(=O)c3ccccc32)cc1`, the growth in experiment [1] is 96.5%; in [2], 92.2%; in experiment [3], 47.8%; in experiment [4], 44.1%; in experiment [5] it was 8.31% (active); in [6], 38.7%. In addition, the growth is 42.1% in experiment [7], 22.4% in [8] and 17.5% in [9].
For `CCCCC[C@H]1CC=C2C(=O)C=C[C@@H]2CC=CCCCC(=O)O[C@@H](CCCCC)CC=C2C(=O)C=C[C@@H]2CC=CCCCC(=O)O[C@@H](CCCCC)CC=C2C(=O)C=C[C@@H]2CC=CCCCC(=O)O1`, the growth in experiment [1] is 7.88% [8.75 µM] (active); in experiment [2], -12.4% [8.75 µM] (active); in experiment [3] it was 48.7% [8.75 µM]; in experiment [4], 9.32% [8.75 µM] (active); in [5] it was -49.4% [8.75 µM] (active); in [6] it was -15.7% [8.75 µM] (active). Besides, the growth was -76.7% [8.75 µM] (active) in experiment [7] and -48.7% [8.75 µM] (active) in [9].
Take `COc1ccc(C2C(C#N)=C(N)Oc3c2sc2c(F)cccc32)cc1` (centres undefined): the growth in experiment [1] is 24.4%; in experiment [2] it was 7.77% (active); in [3], 3.73% (active); in experiment [4], 22.8%; in experiment [5], 24.2%; in [6] it was 15.7%. The growth in [7] was 22.5%; in [8], 29.9%; in [9] it was 60.5%.
For `COc1cc(/C=C2\C(=O)N(CC(O)COc3cc(O)c4c(=O)cc(-c5ccccc5)oc4c3)c3ccccc32)cc(OC)c1O` (centres undefined), the growth in [1] is 59.1%; in [2] it was 88.2%; in experiment [3], 81.1%; in experiment [4], 92.2%; in [5], 91.6%; in experiment [6], 61.1%. Further, the values for the growth in [7] and in experiment [9] were 50% and 92%, respectively.
For `c1ccc(-c2nc(Nc3ccc(-c4nc5ccccc5[nH]4)cc3)nc(N3CCOCC3)n2)cc1`, the growth is -68.9% (active) in experiment [1]; -59.9% (active) in [2]; -89.6% (active) in experiment [3]; -18.6% (active) in experiment [4]; -67.5% (active) in experiment [5]; -35.5% (active) in [6]. Also, the results for the growth in experiment [7], in experiment [8] and in [9] were -95.4% (active), -89% (active) and -82.9% (active), respectively.
For the compound `NCCn1cc(-c2nc(-c3c[nH]c4ncccc34)cs2)c2ccccc21`, the growth in [1] is 88.6%; in experiment [2], 98.2%; in experiment [3], 61.9%; in experiment [4], 89.4%; in experiment [5], 91.5%; in [6], 70.2%. Also, the growth was 77.2% in [7], 89.9% in experiment [8] and 107% in experiment [9].
Consider `O=C(NCN1C(=O)c2cccc3cccc(c23)C1=O)N1CCC(Cc2ccccc2)CC1`, for which the growth is 104% in experiment [1]; 70.1% in experiment [2]; 89.4% in experiment [3]; 92.5% in [4]; 97.5% in [5]; 72.9% in experiment [6]. The growth in experiment [7] is 101%; in [8], 97.5%; in experiment [9], 107%.
On to `N#CC1=C(N)Oc2c(sc3c(F)cccc23)C1c1ccc(Cl)cc1` (centres undefined), for which the growth was 23.9% in [1]; 15.6% in experiment [2]; 13.8% in experiment [3]; 29.2% in experiment [4]; 25.7% in experiment [5]; 8.41% (active) in experiment [6]. Also, the results for the growth in experiment [7], in experiment [8] and in [9] were 18.1%, 30.3% and 49.6%, respectively.
As for `CC/C(=N/NC(N)=O)c1ccccc1`, the growth in experiment [1] was 91.2%; in experiment [2], 104%; in experiment [3] it was 98%; in experiment [4], 108%; in experiment [5] it was 102%; in experiment [6], 102%. Besides, the growth in experiment [7] is 102%; in experiment [8] it was 99%; in experiment [9], 101%.
Turning to `COC(c1ccccc1)(c1ccccc1)c1ccccc1`, the growth in experiment [1] was 104%; in experiment [2], 100%; in [3], 87.7%; in experiment [4], 96%; in experiment [5], 107%; in experiment [6] it was 102%. Further, the growth is 103% in experiment [7], 99.2% in [8] and 109% in [9].
Consider `O=C(/C(=C(\C(=O)c1ccccc1)c1ccccc1)c1ccccc1)c1ccccc1`, for which the growth is 24% in [1]; 37.6% in experiment [2]; 72.8% in experiment [3]; 74% in experiment [4]; 47.3% in experiment [5]; 30% in experiment [6]. Also, the growth in experiment [7] is 59.5%; in experiment [8] it was 64.6%; in experiment [9], 89.8%.
As to `Cc1cccc(C)c1NCc1nc(-c2ccccc2)n[nH]1`, the growth was 101% in [1]; 103% in experiment [2]; 89.7% in experiment [3]; 94.7% in experiment [4]; 101% in experiment [5]; 100% in [6]. For the same compound, the growth in experiment [7] was 102%; in experiment [8], 97.9%; in experiment [9] it was 96.8%.

The values above are taken from PubChem BioAssay (NCI).
